# Assay results from PubChem BioAssay AID602310 (National Center for Advancing Translational Sciences (NCATS), 2012).
# Out of some 410,000 compounds screened, about 310 (0.076%) were called active. About 2% were inconclusive and are not listed. The list comes from a sample in which actives are over-represented; it also holds similar structures and randomly drawn compounds. Unmarked numbers belong to inactive results. Calls come from the whole dose curve; as a rule, active = well fitted curve in the direction sought with a large enough effect; inconclusive = small, poorly fitted or top-dose-only effect; inactive = flat fitted curve, though single readings scatter.
# Molecular target: DNA dC->dU-editing enzyme APOBEC-3G (Homo sapiens) (UniProt Q9HC16)
# Sequence (Q9HC16 whole entry, looked up): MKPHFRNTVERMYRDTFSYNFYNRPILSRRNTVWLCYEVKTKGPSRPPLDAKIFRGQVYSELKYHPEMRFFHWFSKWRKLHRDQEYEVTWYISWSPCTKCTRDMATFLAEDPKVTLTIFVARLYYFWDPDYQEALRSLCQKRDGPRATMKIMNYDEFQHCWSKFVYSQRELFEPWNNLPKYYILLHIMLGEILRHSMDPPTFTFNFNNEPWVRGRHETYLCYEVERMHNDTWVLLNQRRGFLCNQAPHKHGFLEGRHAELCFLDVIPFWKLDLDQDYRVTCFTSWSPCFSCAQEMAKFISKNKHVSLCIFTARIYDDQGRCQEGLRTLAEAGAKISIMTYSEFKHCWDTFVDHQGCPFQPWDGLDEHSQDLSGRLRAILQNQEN
# Experiment: qHTS for Inhibitors of Vif-A3G Interactions: qHTS; note: nearly all actives have a fitted effect of over 60% in size;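 for activity, negative = active: hits raise eYFP signal because A3G escapes Vif-driven loss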
# Conditions: HeLa A3G-eYFP + Vif (tagged APOBEC3G with the HIV-1 protein that degrades it), YFP fluorescence, overnight; series mostly up to 46.1 µM; activity, negative = active: at the top concentration
# In short: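 Read-out is eYFP fluorescence (Ex 488/Em 500-530) from Vif-expressing HeLa A3G-eYFP cells; more signal means A3G escaped Vif-mediated degradation. Cells plated overnight, compound pinned in, incubated overnight at 37 deg C.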
# % is set by controls: 0 for no effect and ±100 for the full control effect; potency is the fitted concentration of half-maximal effect.
SMILES,"activity, negative = active [%]",Potency
Cc1cccc(N2CCN(C(=O)CCSCc3ccccc3F)CC2)c1C,3.33,
Cc1ccc2nc(/C(C#N)=C/c3ccccc3F)[nH]c2c1,-5.05,
Brc1cccc(-c2nnn3c2nc(NC2CCCCC2)c2ccccc23)c1,5.7,
CCn1c(=O)c(=O)n(CC)c2cc(N3CCCCC3)c(NC(=O)c3cccc(F)c3)cc21,0.845,
CCOc1ccc(N(CC)S(=O)(=O)N2CCCC(C(=O)NCc3ccc(Cl)cc3)C2)cc1 (centres undefined),3.88,
CC(C)(C)OC(=O)N(Cc1ccco1)S(=O)(=O)c1ccccc1Br,-2.34,
Cc1cccn2c(=O)c3cc(C(=O)NC(C)c4ccccc4)c(=N)n(CCCO)c3nc12 (centres undefined),1.93,
CCCCS(=O)(=O)c1oc(-c2cccs2)nc1S(=O)(=O)c1ccccc1,-18.8,
CCn1c(CNC(=O)C23CC4CC(CC(C4)C2)C3)nnc1SCC(=O)Nc1ccc(OC)cc1,,10 µM (active)
CCN1CCN(CCCNC(=O)c2ccc3c(c2)sc2nc(-c4ccc(OC)cc4)cn23)CC1,1.57,
Cc1cc(NS(=O)(=O)c2ccc3oc(=O)c4ncn(C)c4c3c2)ccc1Br,-20.5,
Cc1ccc(Cl)cc1N1CCN(S(=O)(=O)c2cc3[nH]c(=O)c(=O)[nH]c3cc2C)CC1,0.0103,
SCc1nc2ccc(Cl)cc2[nH]1,-15.9,
Cc1csc[n+]1CCC1CCCCC1,1.21,
CCOc1cccc(CC(=O)N2CCc3c([nH]c4ccccc34)C2c2ccc(OC)cc2)c1OCC (centres undefined),5.45,
O=C1NC(c2cccc(Cl)c2)Nc2ccccc21 (centres undefined),,11.2 µM (active)
Clc1cccc[n+]1CCCC[n+]1ccccc1Cl,-3.41,
CN(C(=N)N)c1ccc(/C=C2\C=Cc3ccccc32)cc1,0.609,
OC(CBr)CN1CCCCC1 (centres undefined),2.13,
CN(C)c1ccc(C=Nc2ccc(/C=C/c3ccnc4ccccc34)cc2)cc1,-29.8,
CS(=O)(=O)c1ccc(-c2nnc(NC(=O)c3ccc4c(c3)OCCO4)o2)cc1,5.26,
Cc1ccc(NC(=O)CCCn2c(=O)c3cccn3c3ccccc32)cc1Cl,4.11,
O=C1O/C(=C\c2ccc(O)cc2)C(O)=C1c1ccc(O)cc1,0.495,
CNCCCOc1cc2nc(N3CCCN(C)CC3)nc(NC3CCN(C)CC3)c2cc1OC,2.66,
COc1ccccc1/C=C/c1nc(C#N)c(NC(C)c2ccccc2)o1 (centres undefined),0.452,

SMILES,"activity, negative = active [%]",Potency
COc1cccc(C(=O)NC(=O)Nc2ccc(-c3cc(C(F)(F)F)nn3-c3ccccc3)cc2)c1,3.03,
CCOC(=O)N1CCC(NC(=O)c2cnn(-c3cccc(C)c3)c2C2CCN(C(=O)OC(C)(C)C)CC2)CC1,1.48,
COc1ccc(OCC(=O)Nc2cccc(C(=O)OCc3cc(=O)n4nc(C)sc4n3)c2)cc1,1.27,
O=C(Nc1ccccc1C(F)(F)F)c1nc(S(=O)(=O)Cc2ccccc2F)ncc1Cl,-25.9,
CCCN1C(=O)C(O)(CC(=O)c2ccc(CC)cc2)c2cc(Br)ccc21 (centres undefined),4.05,
COC(=O)c1cc(NC(=O)CCS(=O)(=O)c2cc(Br)cc3c2N(C(=O)C2CC2)CC3)cc(C(=O)OC)c1,1.17,
O=C1CCC[C@@H]2C[C@@]3(C[C@@H]4CCN1[C@H]24)Nc1ccccc1NC3=NCc1ccccc1,-3.5,
C=COC(=O)N1CCN(/[N+]([O-])=N/Oc2ccc([N+](=O)[O-])cc2[N+](=O)[O-])CC1,-11.3,
Cc1ccc(-c2nn3c(=O)cc(CN4CCN(S(=O)(=O)c5ccc(Cl)cc5)CC4)nc3s2)cc1,-0.363,
CCCn1ccc2c(OCC(=O)NCc3ccc(F)cc3)cccc2c1=O,-0.319,
O=C(CCSCc1cccc(F)c1)NCc1ccccc1,1.45,
Cc1c(C(=O)Nc2cccc(Cl)c2)oc2ccc(S(=O)(=O)N3CCOCC3)cc12,-4.72,
CCC(=O)N1CCc2cc(Br)cc(S(=O)(=O)CCC(=O)NCc3ccccc3OC)c21,0.639,
CN1CCN(/[N+]([O-])=N/Oc2ccc([N+](=O)[O-])cc2[N+](=O)[O-])CC1,-2.57,
O=C(COc1ccccc1C(=O)Nc1ccccc1)Nc1cccc(F)c1,-2.9,
OCCNc1ncnc2oc(-c3ccco3)c(-c3ccco3)c12,-5.55,
Brc1cccc[n+]1Cc1cccc(C[n+]2ccccc2Br)c1,-5.54,
Cn1nnnc1SCCNCc1ccc(Cl)c(Cl)c1,-0.946,
C[n+]1ccc(/C=C/c2c[nH]c3ccccc23)cc1,,11.2 µM (active)
COc1ccc(-c2nc3c(c(SCC(=O)Nc4ccc(C(=O)O)cc4)n2)Cc2ccccc2O3)cc1,3.8,
Cc1nn(CC(=O)N2CCN(c3cccc(C(F)(F)F)c3)CC2)c(=O)c2cc3sccc3n12,1.37,
CN(C)CCCn1c(SCCN2C(=O)c3ccccc3C2=O)nc2ccccc2c1=O,0.0321,
Cc1ccc(C=O)cc1Cl,0.329,
CCn1c(CNc2ccc(OC)cc2)nnc1SCC(=O)c1ccc(OC)cc1,0.533,
